About 5,600 (56%) of roughly 10,000 compounds were called active. No stated cut-off is given here; in the data, active means inhibition above about 40%; inactive means the rest. The set was probably picked from earlier hits. A selection follows.
Each compound was assayed against Protein Mdm4 (Homo sapiens) + E3 ubiquitin-protein ligase Mdm2 (Homo sapiens) (UniProt O15151+Q00987) (assay: inhibition of human Mdm2/MdmX pairing – luminescence, single concentration, confirmation (AID 489028)). Settings: Mdm2-MdmX binding, luminescent assay; at 8 µM; hits give high values.
Protein Mdm4 (Homo sapiens) + E3 ubiquitin-protein ligase Mdm2 (Homo sapiens), sequence (O15151 whole entry, looked up): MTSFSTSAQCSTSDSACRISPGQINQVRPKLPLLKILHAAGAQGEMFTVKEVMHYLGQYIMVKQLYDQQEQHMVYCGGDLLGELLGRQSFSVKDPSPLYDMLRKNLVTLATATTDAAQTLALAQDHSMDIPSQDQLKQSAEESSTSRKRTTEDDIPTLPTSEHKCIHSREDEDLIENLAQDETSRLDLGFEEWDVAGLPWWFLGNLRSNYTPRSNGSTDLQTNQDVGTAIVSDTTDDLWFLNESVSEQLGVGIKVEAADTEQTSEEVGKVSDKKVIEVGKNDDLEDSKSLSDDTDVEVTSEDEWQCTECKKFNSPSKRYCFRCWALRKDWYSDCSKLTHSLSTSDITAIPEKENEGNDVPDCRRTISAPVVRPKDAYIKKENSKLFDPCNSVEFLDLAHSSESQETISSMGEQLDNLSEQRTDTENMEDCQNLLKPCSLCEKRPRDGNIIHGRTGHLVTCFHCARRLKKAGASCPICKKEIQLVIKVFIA
Protein Mdm4 (Homo sapiens) + E3 ubiquitin-protein ligase Mdm2 (Homo sapiens), sequence (Q00987 whole entry, looked up): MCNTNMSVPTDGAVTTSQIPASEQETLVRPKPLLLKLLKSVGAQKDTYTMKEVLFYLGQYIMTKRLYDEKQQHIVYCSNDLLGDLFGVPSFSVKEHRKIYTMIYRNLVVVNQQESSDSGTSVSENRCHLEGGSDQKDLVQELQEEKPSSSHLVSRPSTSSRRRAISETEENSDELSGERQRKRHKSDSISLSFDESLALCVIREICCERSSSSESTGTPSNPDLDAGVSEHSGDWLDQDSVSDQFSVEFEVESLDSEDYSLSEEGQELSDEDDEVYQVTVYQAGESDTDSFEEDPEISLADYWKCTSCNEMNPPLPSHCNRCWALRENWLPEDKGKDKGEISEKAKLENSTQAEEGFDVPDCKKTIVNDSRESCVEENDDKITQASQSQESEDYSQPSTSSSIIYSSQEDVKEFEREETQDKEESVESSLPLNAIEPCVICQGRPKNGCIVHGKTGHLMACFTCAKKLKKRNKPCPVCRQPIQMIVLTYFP

| SMILES | inhibition |
| --- | --- |
| Cc1nc(N2CCN(c3ccccn3)CC2)c2c(C)c(C(=O)Nc3ccc(F)c(Cl)c3)sc2n1 | 34.2% (inactive) |
| CCc1ccc(N(CC)c2ncnc3nc[nH]c23)cc1 | 52.4% (active) |
| COc1ccc(-c2n[nH]c(C)c2-c2ccc(OC)c(OC)c2)c(O)c1 | 50.9% (active) |
| COc1ccc(-c2cn[nH]c2-c2ccc(OC)cc2)cc1 | 63% (active) |
| Cc1ccccc1C(=O)N1CCN(c2ccc(NC(=O)c3cccs3)cc2)CC1 | 48.6% (active) |
| C#CCOCCOCCOCCNc1nc(N2CCN(C(=O)CCCCCCCCCCNC(=O)[C@H](CCCCN)n3cc(C)nn3)CC2)nc(N2CCN(C(=O)CCCCCCCCCCNC(=O)[C@H](CO)n3cc(CCCSC)nn3)CC2)n1 | 14% (inactive) |
| N/C(=N\OC(=O)N1c2ccccc2Sc2ccccc21)c1ccc(Br)cc1 | -3.5% (inactive) |
| COc1cc2[nH]c(=S)n(Cc3ccc(F)cc3)c(=O)c2cc1OC | 15.8% (inactive) |
| O=C(/C=C/c1ccc(Cl)cc1)Nc1ccc(Br)cn1 | 13.2% (inactive) |
| COC(=O)C1=C(Nc2ccc(C)cc2)C=C(C)C(C(=O)OC)C1c1ccc(F)cc1 (configuration not stated) | 53.5% (active) |
| COc1ccc(CS(=O)/C(Cl)=C(/Cl)C(=O)Nc2ccc(OC)nc2)cc1 (configuration not stated) | 100% (active) |
| Cc1ccc(Nc2cc(=O)n(C3CCCCC3)c(=O)[nH]2)cc1C | 19.4% (inactive) |
| Cn1c(=O)n(C)c2cc(C(=O)Nc3ccc4c(c3)OCO4)ccc21 | 47.6% (active) |
| COc1cc2c(cc1OC)C(C)N(S(=O)(=O)c1cnc(Cl)c(Cl)c1)CC2 (configuration not stated) | 58.1% (active) |
| Oc1ccccc1N1CCN(c2ncnc3sc(-c4ccccc4)cc23)CC1 | 58% (active) |
| CC(=O)Nc1ccc(S(=O)(=O)Nc2ccc(N3CCCCC3)cc2)cc1 | 3.05% (inactive) |
| COc1ccc(Nc2ncnc3ccc(Br)cc23)c(OC)c1 | 74% (active) |
| COc1ccc(CN2CN(C(C)C)CSC2=S)cc1 | -10.1% (inactive) |
| CN(C)CCCN(C(=O)c1ccc(S(=O)(=O)N2CCCc3ccccc32)cc1)c1nc2ccc(F)cc2s1 | 29.9% (inactive) |
| COc1cccc(-c2sc3ccc(OC)cc3c2-c2ccc(OCCN3CCCCC3)cc2)c1 | 49.5% (active) |
| CCOC(=O)Nc1ccc2c(c1)N(C(=O)CCCl)c1ccccc1[S@]2=O | 41.2% (active) |
| COc1cc(C(=O)NCc2nnc(SCC(=O)Nc3nc4ccc(C)cc4s3)o2)cc(OC)c1OC | -0.1% (inactive) |

| SMILES | inhibition |
| --- | --- |
| COc1ccc(OC)c(C2C3=C(N=c4s/c(=C\c5cccc(O)c5)c(=O)n42)c2ccccc2CC3)c1 (configuration not stated) | 28.1% (inactive) |
| COc1ccc(C(=O)/C=C/c2cccnc2)c(OC)c1 | -4.6% (inactive) |
| CCOc1ccc(-n2c(O)c(/C=N/Nc3nc(C)cc(C)n3)c3ccccc3c2=O)cc1 | 35.1% (inactive) |
| CC(=O)Nc1ccc(NC(=O)C(C)OC(=O)c2ccccc2C(=O)c2ccc(Cl)c([N+](=O)[O-])c2)cc1 (configuration not stated) | 84.5% (active) |
| CCCCn1c(-c2cccc(C)c2)nc2cc3[nH]c(=O)c(C(C)C)nc3cc21 | 38% (inactive) |
| O=C(/C=C/c1ccc(Cl)c([N+](=O)[O-])c1)c1ccc(O)cc1 | 85.4% (active) |
| O=C(NCCN1CCOCC1)c1ccc(/C=C2\Sc3ccccc3N(Cc3ccc(F)cc3)C2=O)cc1 | 11.8% (inactive) |
| Cc1ccc(-c2cn3cc(C)ccc3n2)cc1 | 81.3% (active) |
| Cc1cc(NC(=O)/C=C/C(=O)N(c2ccccc2C)C(C(=O)NC2CCCC2)c2ccc(F)cc2)no1 (configuration not stated) | 70% (active) |
| COc1ccc(/C=C/C(=O)Nc2ccc(C34CC5CC(CC(O)(C5)C3)C4)cc2)cc1OC | 36.9% (inactive) |
| CCOc1ccc(-c2cc(C(=O)N/N=C/c3ccc(O)cc3)c3ccccc3n2)cc1 | 76.8% (active) |
| Clc1cccc(Cl)c1OCCOCCNCc1ccccc1 | 86% (active) |
| CCc1nc2sc3c(Cl)ncnc3c2c2c1CCCC2 | 14.9% (inactive) |
| N#Cc1ccc(C(=O)Nc2cccc3cccnc23)c(F)c1 | 1.3% (inactive) |
| CC(NC(=O)c1ccc(N2CCNCC2)c([N+](=O)[O-])c1)C12CC3CC(CC(C3)C1)C2 (configuration not stated) | 73% (active) |
| O=C1NC[C@@H](c2ccccc2)OC(=O)[C@H](Cc2ccc(F)cc2)CC/C=C/C[C@H]1CC(=O)N(CCO)Cc1ccccc1 | 54.5% (active) |
| CN(Cc1ccccc1)CC(O)COc1ccc(CNCc2cc3ccccc3s2)cc1 (configuration not stated) | 32.6% (inactive) |
| CCOC(=O)c1cc(NC(=O)c2ccc(Cl)cc2)c(=O)oc1-c1ccccc1 | 35.2% (inactive) |
| O=[N+]([O-])c1ccc(Oc2ccc(F)cc2Br)c2ccncc12 | 53.5% (active) |
| Cc1nn(-c2ccccc2)c2sc(C(=O)N(Cc3ccco3)C(C)C(=O)NC(C)(C)C)cc12 (configuration not stated) | 12.8% (inactive) |
| CC(C)Cc1nc(Nc2ccc(S(=O)(=O)N3CCCC3)cc2)c2nnn(Cc3ccccc3)c2n1 | 36.1% (inactive) |
| CCc1nn(-c2cc(Oc3cccc4ccccc34)nc(-c3ccccc3)n2)c(N)c1C#N | 13.9% (inactive) |

| SMILES | inhibition |
| --- | --- |
| Cc1[nH]nc(-c2ccc(OCc3cnn(-c4ccccc4)c3)cc2O)c1Oc1ccc(Cl)cc1 | 25.5% (inactive) |
| O=C(Cc1ccc(Cl)c(Cl)c1)Nc1ccc(SC(F)F)cc1 | -2.4% (inactive) |
| COc1cc(OC)c2c(-c3cccc(-c4cccc(N)c4)c3)cc(=O)oc2c1 | 52.7% (active) |
| CN1CCN(CCCNC(=O)c2ccc(/C=C3\Oc4ccccc4N(Cc4ccc(Cl)cc4)C3=O)cc2)CC1 | 55% (active) |
| Fc1ccc(CNc2nc3ccccc3n3nnnc23)cc1 | 9.85% (inactive) |
| O=C(c1[nH]ncc1-c1ccc(Cl)cc1)C1CO1 (configuration not stated) | 45.3% (active) |
| Nc1nc(CC(=O)CSc2ccc(Cl)cc2)nc(Nc2ccc(F)cc2)n1 | 71% (active) |
| O=[N+]([O-])c1cc(S(=O)(=O)Nc2cccc(Cl)c2)ccc1N=Nc1c(O)[nH]c2ccccc12 | 5.3% (inactive) |
| O=C1[C@H]2[C@@H](c3ccc(F)cc3)N3C(=O)N(c4ccc(C(F)(F)F)cc4)C(=O)[C@@]3(Cc3ccccc3)[C@H]2C(=O)N1C1CCCCC1 | 100% (active) |
| CCc1ccc(CNC(=O)C2CCN(c3nnc(C)c4c(C)n(-c5ccc(C)cc5)nc34)CC2)cc1 | 56.7% (active) |
| CCC1CCCCN1CCCNC(=O)c1cc2c(Cl)nc3ccccc3c2s1 (configuration not stated) | 26% (inactive) |
| CC(C)(C)OC(=O)N1CCC(NC(=O)c2[nH]cnc2C(=O)N[C@@H](Cc2ccccc2)C(=O)OCc2ccccc2)CC1 | -8% (inactive) |
| Cc1ccc(C(=O)NNC(=O)c2cc3cc4ccccc4nc3s2)cc1 | 26.1% (inactive) |
| Cc1ccccc1C(CC(=O)c1cccs1)C(C#N)C#N (configuration not stated) | 54.7% (active) |
| CC1(C)CC(N2CCN(C(c3ccccc3)c3ccccc3)CC2)=CC(=[N+]2CCCCC2)C1 | 89.8% (active) |
| CCCC[C@@H]1CN=C(N)N1CCc1cc(C(F)(F)F)cc(C(F)(F)F)c1 | 32.2% (inactive) |
| CCOC(=O)/C=c1\s/c(=C\c2ccc(C#N)cc2)c(=O)n1CC(=O)Nc1cccc(C)c1C | 8.85% (inactive) |
| COc1ccc(-c2cc(C(F)(F)F)nc(S(C)(=O)=O)n2)cc1OC | 56.1% (active) |
| CC(=O)N1CCc2c(sc(NC(=O)CCS(=O)(=O)c3ccccc3)c2C#N)C1 | 45.3% (active) |
| CCCCN1C(=O)/C(=C/C=C2/C=Cc3ccccc3N2CC)SC1=S | 22.4% (inactive) |
| CCCC(=O)Nc1nc2ccc(NC(=O)c3cccnc3)cc2s1 | 48.4% (active) |
| CC[C@]1(C(=O)OC)[C@H]2C(=O)N(Cc3ccccc3)C(=O)[C@H]2[C@H]2CN=C(SCc3ccccc3)N21 | 70% (active) |

| SMILES | inhibition |
| --- | --- |
| CC(Nc1nc(C(F)(F)F)nc2ccccc12)c1cccs1 (configuration not stated) | 50.4% (active) |
| CC1(C)Cc2nc3sc4c(SCC(=O)NC(c5ccccc5)c5ccccc5)ncnc4c3cc2CO1 | 2.85% (inactive) |
| O=C(CCl)Nc1cccc(CP(=O)(c2ccccc2)c2ccccc2)c1 | 93.8% (active) |
| COc1ccc(-c2nnc(SC(=O)N3c4ccccc4Sc4ccccc43)o2)cc1 | 31.4% (inactive) |
| CN(C)CCCN(C(=O)c1ccc(S(=O)(=O)N2CCCCCC2)cc1)c1nc2cc3c(cc2s1)OCCO3 | 29.6% (inactive) |
| CCCC(O)(CCC)C(=O)NN(C(=O)CCl)c1cccc(C)c1 | 58.3% (active) |
| COc1ccc(NC(=O)/C(Cl)=C(/Cl)S(=O)Cc2ccc(C)cc2)cn1 (configuration not stated) | 99.5% (active) |
| Nc1nonc1-c1nc2ccccc2n1Cc1ccc(F)cc1 | 63.5% (active) |
| COc1cc(NS(=O)(=O)c2ccc3ccccc3c2)c2ncccc2c1 | 88.3% (active) |
| Cn1c(C(=O)NCCCN2CCN(c3cccc(Cl)c3)CC2)cc2c(=O)n(C)c3ccccc3c21 | 37.8% (inactive) |
| CC(=O)Nc1ccc(NC(=O)C2CCCN(S(=O)(=O)c3ccc(Cl)cc3)C2)cc1 (configuration not stated) | 3.65% (inactive) |
| Cc1ccc(OCCOCCOc2ccc(Br)cc2/C=N\NC(=O)c2ccncc2)cc1 | 68% (active) |
| Cc1ccc(-c2nc3ccccc3[nH]2)cc1NC(=O)c1sc2ccccc2c1Cl | 57.4% (active) |
| Cc1nc(N=C(N)N)nc2c(C)cccc12 | 53.1% (active) |
| O=C(Cn1nnc(-c2ccccc2)n1)N/N=C/c1ccc(-c2ccc(Cl)cc2)o1 | 55.2% (active) |
| COC(=O)CCNc1ccc2c(c1)OCCO2 | 50.1% (active) |
| Oc1c(Br)cccc1/C=N/Nc1c(F)c(F)c(F)c(F)c1F | 58.2% (active) |
| CCCC(=O)Nc1ccc(C(=O)N/N=C/c2ccc[nH]2)cc1 | 6.9% (inactive) |
| COc1cccc2sc(N(CCCN(C)C)C(=O)CCS(=O)(=O)c3ccccc3)nc12 | 48% (active) |
| CCCCCCSc1ccc([C@@H]2[C@@H]3C(=O)N(CC)C(=O)[C@@H]3[C@]3(C(=O)OC)CCCCN23)cc1OC | 21.6% (inactive) |
| CN(c1ccccc1)S(=O)(=O)c1cc(C(=O)N2CCN(c3ncccn3)CC2)ccc1Cl | 50.1% (active) |

Source: PubChem BioAssay AID489028 (Sanford-Burnham Center for Chemical Genomics, 2010)
